Source: PubChem (National Center for Advancing Translational Sciences (NCATS))
An excerpt weighted towards active compounds, which were near 12% of everything screened.
JMJD2A Tudor inh: inhibitors of human JMJD2A Tudor domain | AlphaScreen JMJD2A-Tudor / H3K4me3 peptide binding | 390,000 compounds, 4.4% hits | O75164 | Potency, µM (series often up to 114 µM), for inactives: at the top dose activity change, negative = inhibition, usual class: inhibitors | AID 504339; further: potency means the concentration at half of the fitted maximal effect; on the % scale 0 is the no-effect control and ±100 the full control effect; nearly all actives have a fitted effect of over 50% in size
PI5P4K alpha inh: blocks human PI5P4K alpha kinase activity | 330,000 compounds, 1.2% hits | AID 652105 | PI5P4Kalpha enzyme, ADP-Glo luminescence, 60 min; hits give low values | max response, %; active means max response of -50% or lower; inconclusive means between -30% and -50%; inactive means -30% or higher; further: value at the top dose of about 77 µM; on the % scale 0 is the no-effect control and ±100 the full control effect
Target sequence (P48426 whole entry, looked up): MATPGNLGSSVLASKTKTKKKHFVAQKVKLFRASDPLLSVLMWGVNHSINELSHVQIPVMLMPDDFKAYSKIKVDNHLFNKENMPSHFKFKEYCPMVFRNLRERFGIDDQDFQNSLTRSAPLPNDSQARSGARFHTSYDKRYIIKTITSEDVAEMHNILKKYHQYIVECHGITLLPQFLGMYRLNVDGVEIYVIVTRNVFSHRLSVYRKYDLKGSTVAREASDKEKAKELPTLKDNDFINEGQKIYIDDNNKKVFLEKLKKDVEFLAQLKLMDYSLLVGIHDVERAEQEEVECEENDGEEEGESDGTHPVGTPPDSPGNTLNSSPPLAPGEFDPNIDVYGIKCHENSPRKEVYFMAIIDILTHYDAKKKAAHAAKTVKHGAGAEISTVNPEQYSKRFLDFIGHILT
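ADP-Glo luminescence end-point read after a 60 min room-temperature kinase reaction of PI5P4Kalpha plus substrate, initiated with ATP at 5 microM final. Buffer: 0.038 M HEPES pH 7.4, EGTA, 0.1% CHAPS, 5% DMSO.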
HP1b chromo inh: HP1-beta chromodomain-methylated histone interaction inhibition. AID 540317. Potency, µM (top dose mostly 114 µM), without a hit: top-dose activity change, negative = inhibition, actives largely listed as inhibitors. AlphaScreen HP1-beta / biotin-H3K9me3 peptide binding. 390,000 compounds, 0.56% hits; further: potency means the concentration at half of the fitted maximal effect; nearly all actives have a fitted effect of over 70% in size
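Compound inhibition of the preformed complex between 50 nM HP1-beta and 50 nM biotinylated H3K9me3 peptide was read by AlphaScreen. Buffer was PBS pH 7.4 with 0.01% Tween-20. Incubations ran 30 min at room temperature, with 10 ug/mL donor/acceptor beads.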
BAZ2B inh: BAZ2B (human) inhibition. Q9UIF8. AlphaScreen BAZ2B-H3K14Ac peptide displacement. Potency, µM (series often up to 114 µM), without a hit: top-dose activity change, negative = inhibition, most hits filed as inhibitors. 360,000 compounds, 4.4% hits. AID 504333; further: potency means the concentration at half of the fitted maximal effect; on the % scale 0 is the no-effect control and ±100 the full control effect; nearly all actives have a fitted effect of over 60% in size
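AlphaScreen displacement of biotin-H3(5-23)K14Ac peptide (50 nM final) from BAZ2B (50 nM final) in PBS pH 7.4, 0.01% Tween-20; complex preformed 30 min RT, then compounds (top 110 uM) 30 min RT, beads 20 min dark.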
G9a inh: inhibitors of human histone lysine methyltransferase G9a; G9a H3K9 monomethylation, AlphaScreen, 2 h; Potency, µM (highest dose often 102 µM), without a hit: at the highest dose activity, negative = inhibition, usual class: inhibitors; 350,000 compounds, 8.8% hits; AID 504332; further: potency means the concentration at half of the fitted maximal effect; on the % scale 0 is the no-effect control and ±100 the full control effect; nearly all actives have a fitted effect of over 75% in size
Target sequence (Q96KQ7 913-1193 limits assumed): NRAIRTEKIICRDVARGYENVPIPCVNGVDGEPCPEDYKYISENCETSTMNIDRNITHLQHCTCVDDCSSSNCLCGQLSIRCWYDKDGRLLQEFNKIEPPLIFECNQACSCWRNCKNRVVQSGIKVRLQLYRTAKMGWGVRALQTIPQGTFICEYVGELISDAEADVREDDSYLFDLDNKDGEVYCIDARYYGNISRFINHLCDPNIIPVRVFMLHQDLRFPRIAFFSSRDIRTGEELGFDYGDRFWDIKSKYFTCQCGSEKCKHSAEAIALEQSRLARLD
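G9a (20 nM) preincubated 15 min RT with compounds, then 500 nM biotinylated H3K9 peptide and 20 uM SAM added; 2 h RT reaction. Monomethyl-H3K9 product detected by AlphaScreen with anti-H3K9me1 antibody, streptavidin donor and anti-rabbit IgG acceptor beads.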
PLK1 PBD block: PLK1 (human) polo-box domain binding inhibition; 360,000 compounds, 2.8% hits; P53350; Potency, µM, for the others: max response, negative = inhibition, actives largely listed as inhibitors; Plk1 PBD binding of FITC phosphopeptide, fluorescence polarization; further: potency means the concentration at half of the fitted maximal effect; series mostly up to about 57 µM; on the % scale 0 is the no-effect control and ±100 the full control effect; nearly all actives have a fitted effect of over 65% in size
The depositor's hits bear a star; ? = inconclusive; · = not tested or not shown; [ ] = dose if it differs, or a comment. Unless noted, the call rests on the fitted dose curve; in most records, active means well fitted curve in the direction sought with a large enough effect; inconclusive means small, poorly fitted or top-dose-only effect, or another doubt; inactive means no such curve, though single readings can be large; an effect the other way counts as inactive or inconclusive.

SMILES	JMJD2A Tudor inh	PI5P4K alpha inh	HP1b chromo inh	BAZ2B inh	G9a inh	PLK1 PBD block
O=C(COC(=O)CCc1nc2ccccc2c(=O)[nH]1)NC(c1ccccc1)c1ccccc1	-15.4%	-9.9	16.3%	4.6%	-40.4%[59 µM]	0.0%
O=C1NC(c2ccccc2Cl)Nc2ccccc21 (stereo not drawn)	-30.0%	9.3	26.3%	-1.3%	15.2%[59 µM]	-1.0%
COc1ccccc1C1C(C(=O)Nc2ccccc2)=C(C)Nc2nc(-c3ccccc3)nn21 (stereo not drawn)	-7.3%	·	40.2%	2.3%	-17.5%[59 µM]	·
CC1=C(C)CS(=O)N(c2ccc(S(N)(=O)=O)cc2)C1 (stereo not drawn)	1.7%	5.2	61.3%	1.0%	?	1.5µM*
Cc1cc(S(=O)(=O)NC2CCCCC2)ccc1-n1cnnn1	7.6%	-5.7	18.1%	-12.5%	·	1.6%
CCc1c(C)c2ccc(O)c(CN3CCN(c4ccc(OC)cc4)CC3)c2oc1=O	11.9%	·	37.9%	1.0%	-8.9%[59 µM]	·
COc1cccc(C(=O)NCC(=O)OCC(=O)c2ccccc2)c1	-19.0%	-1.8	-1.4%	0.9%	-10.3%[59 µM]	-7.5%
Cc1ccnc2c1ccc1ccccc12	16.7%	10.4	78.1%	43.1%	65.2%	-5.0%
Cc1ccc(S(=O)(=O)N2[C@@H](c3ccc(Br)cc3)C(C(=O)O)=CC[C@H]2c2ccc(C(C)C)cc2)cc1	?	-17.4	11.5%	·	·	29.9µM*
CC(C)[C@@H]1Cc2[nH]c(=O)[nH]c(=O)c2[C@H](c2ccc(F)cc2)O1	·	2.5	·	·	·	-0.2%
Cc1ccc(-c2n[nH]c(=O)c3ccccc23)cc1S(=O)(=O)Nc1ccc(F)cc1	-14.1%	-20.9	-8.1%	-4.1%	5.1%	-14.7%
OCc1ccccc1CN1CCCCCC1	-16.7%	5.7	7.5%	·	·	-7.3%
CN(C)C(=S)Nc1cccc(-c2n[nH]c(=S)o2)c1	?	-20.6	-0.1%	-21.7%	22.4µM*	-21.5%
Cc1c(N=NC2=C(O)CC(C)(C)CC2=O)cc2c(c1[N+](=O)[O-])C(C)(C)CC2(C)C	22.4µM*	22.6	?	?	?	2.7%
O=C(Cc1ncc(C(F)(F)F)cc1Cl)NNc1cccc(F)n1	-8.7%	-2.0	50.0%	0.4%	22.3%[2.33 µM]	-8.7%
COc1cc2c(cc1OC)/C(=C/C(=O)c1ccc([N+](=O)[O-])c(C)c1)NCC2	20µM*	0.0	9.4%	-30.3%	-7.1%	18.9µM*
COc1ccc(C(=O)/C(=C/c2cccs2)c2nc3ccccc3o2)cc1	44.7µM*	-11.1	?	-32.9%	?	26.7µM*
O=C(COC(=O)c1ccc(S(=O)(=O)N2CCCC2)cc1)Nc1cccc(F)c1	-23.4%	1.0	31.2%	13.9%	5.01µM*	-10.8%
CNC(=O)c1c(C)[nH]c(=S)c(C#N)c1-c1ccco1	17.8µM*	?	?	?	·	?
COc1ccc(CCNC(=O)c2ccc3c(c2)c(C)c(C)n3Cc2ccc(F)cc2)c(OC)c1OC	?	·	-2.7%	-26.4%	-44.6%[59 µM]	·
CC(OC(=O)c1ccc(C#N)cc1)C(=O)Nc1ccc(Cl)cn1 (stereo not drawn)	1.4%	1.6	17.9%	10.1%	56.2µM*	-10.9%
CCOC(=O)c1cc(S(=O)(=O)N2CCN(c3cccc(C)c3)C(C)C2)[nH]n1 (stereo not drawn)	?	·	1.7%[57 µM]	?	14.1µM*	·
CN1/C(=C\C=[N+](C)c2ccccc2)C(C)(C)c2ccccc21	35.5µM*	·	15.3%	-35.8%	?	-7.2%
O=C(c1ccc(F)cc1)N1CCCCC(Sc2nnc3ccccn23)C1=O (stereo not drawn)	-9.6%	·	9.2%	0.8%	2.6%[59 µM]	-8.1%
CN(C(=O)CNC(=O)c1ccc(Br)o1)C1CCCCC1	-11.1%	6.2	8.8%	-3.9%	?	1.5%
SMILES	JMJD2A Tudor inh	PI5P4K alpha inh	HP1b chromo inh	BAZ2B inh	G9a inh	PLK1 PBD block
COc1ccccc1CNC(=O)COC(=O)c1c(C)nn(-c2ccccc2)c1Cl	-15.1%	-1.4	26.1%	-1.2%	60.9%	-5.1%
O=C(CNC(=O)c1ccccc1Cl)OC(C(=O)Nc1cc(C(F)(F)F)ccc1Cl)c1ccccc1 (stereo not drawn)	-21.2%	·	·	·	·	·
CCN1CCN(c2ncc3c(n2)CCN(Cc2ccc(Br)s2)C3)CC1	-21.9%	·	38.4%	-29.7%	2.7%[12.7 µM]	·
CCCc1nc2ccc(NC(=O)c3cccs3)cc2c(=O)n1Cc1ccccc1Cl	?	-11.4	?	-5.0%	8.0%[59 µM]	29.9µM*
O=C(O)C1OC(C(=O)O)C(C(=O)O)C1C(=O)O (stereo not drawn)	20µM*	-0.5	-13.1%	·	·	7.5%
O=C1c2ccccc2C(O)(c2ncc[nH]2)N1C1CCCCC1 (stereo not drawn)	?	10.0	16.5%	-7.0%	20µM*	-3.6%
CCOC(CNC(=O)c1ccc(N2CCc3ccccc32)c([N+](=O)[O-])c1)OCC	56.2µM*	-0.8	28.2µM*	39.8µM*	11.2µM*	-9.0%
O=c1c2cn[nH]c2[nH]c(=S)n1-c1ccccc1Cl	-14.9%	-16.3	29.9%	14.1%	44.7µM*	-21.1%
COc1cccc(NC(=O)c2nnn(Cc3ccc(OC)c(Br)c3)c2N)c1	-27.3%	·	19.7%	0.1%	6.3%[59 µM]	·
O=C(O)c1ccc(COc2ccccc2/C=C2\NC(=O)N(Cc3ccccc3)C2=O)cc1	25.1µM*	-17.2	?	-28.3%	?	18.9µM*
Cc1cccc(C)c1NC(=O)CNC(=O)c1cccnc1	-3.8%	3.2	51.4%	-13.5%	79.4µM*	5.1%
Cc1ccc2cc(CNC[C@H]3O[C@@H](n4cc(C)c(=O)[nH]c4=O)C[C@@H]3O)c(N3CCOCC3)nc2c1	·	0.7	·	·	·	-2.8%
O=C(/C(=C/O)N=Nc1ccccc1)c1cccs1	-17.3%[11.4 µM]	-11.6	44.7µM*	22.4µM*	35.5µM*	?
CCN(CC)CCNC(=O)c1cccc(NC(=O)C(=O)c2cc(Br)ccc2NC(C)=O)c1	-22.6%	3.1	12.3%	-16.7%	?	-12.1%
Cc1ccc(-c2nc(CS(=O)CC(=O)NC3CCC(C)CC3)c(C)o2)cc1 (stereo not drawn)	-23.9%	-12.0	3.4%	-24.5%	50.1µM*	?
Cc1cccc(OCCCC(=O)Nc2ccc(N3CCOCC3)cc2)c1	-26.2%	·	-7.2%	-5.6%	12.6µM*	-24.4%
Cc1cccc(NC(=O)C(=O)C2C(=O)Nc3ccccc32)c1 (stereo not drawn)	-35.5%	5.5	29.4%	-13.3%	44.7µM*	-1.1%
COc1ccc(CNc2nc(Cl)nc3nc[nH]c23)cc1	-18.4%	·	26.3%	·	·	·
CCCc1cc(=O)n2nc(N3CCC(C(=O)NCc4ccco4)CC3)sc2n1	25.1µM*	5.9	-3.6%	-1.3%	7.2%	23.8µM*
CC(=O)c1ccc(NC(=O)c2ccc3c(c2)N(Cc2cccc(Cl)c2)C(=O)c2ccccc2S3(=O)=O)cc1	-12.6%	·	35.8%	-18.1%	-3.6%[59 µM]	·
O=C(CNCCc1ccc(Cl)cc1Cl)NCc1ccco1	-26.8%	4.2	-3.6%	-29.7%	?	-10.7%
